# Reference: PubChem BioAssay (Tox21)
# Several values for one entry are separate records, joined by “and”; a condition that tells them apart may be missing. Equal entries are not always repeated. Records with an inconclusive call do not appear. Where a call stands in place of a potency, no number is given. Some structures have more than one record in an assay (separate samples or runs), and their calls can disagree. Activity calls are given as the source filed them. Unless noted, the call rests on the fitted dose curve.
# Tests used:
# [1] = qHTS assay to identify small molecule agonists of the sonic hedgehog signaling (Shh) pathway (AID 1259368); further: nearly all actives have a fitted effect of over 15% in size; further: potency means the concentration at half of the fitted maximal effect
# How it was run: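 Cells of a mouse NIH/3T3 clone stably expressing luciferase under the Gli1 transcriptional response element are exposed to test chemicals for 24 hr at 37 C. Pathway activation is detected as a rise in luminescence.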
# [2] = qHTS assay to identify small molecule antagonists of the sonic hedgehog signaling (Shh) pathway (AID 1259369); further: nearly all actives have a fitted effect of over 45% in size; further: potency means the concentration at half of the fitted maximal effect
# How it was run: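 Cells are plated and held 4hr at 37 C, compounds (DMSO) are pinned in, conditioned medium is added to stimulate the pathway, and after 24hr luciferase reagent is added for 30min before luminescence is read.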
# [3] = target: Estrogen receptor beta (Homo sapiens) (UniProt Q92731); assay: qHTS assay to identify small molecule antagonists of the estrogen receptor beta (ER-beta) signaling pathway (AID 1259378; active means well fitted inhibition curve with a large enough effect in the signal ratio in the repeat runs, not every such curve was filed as active; the % refers to the signal ratio; further: potency means the concentration at half of the fitted maximal effect)
# Sequence of Estrogen receptor beta (Homo sapiens) (Q92731 whole entry, looked up): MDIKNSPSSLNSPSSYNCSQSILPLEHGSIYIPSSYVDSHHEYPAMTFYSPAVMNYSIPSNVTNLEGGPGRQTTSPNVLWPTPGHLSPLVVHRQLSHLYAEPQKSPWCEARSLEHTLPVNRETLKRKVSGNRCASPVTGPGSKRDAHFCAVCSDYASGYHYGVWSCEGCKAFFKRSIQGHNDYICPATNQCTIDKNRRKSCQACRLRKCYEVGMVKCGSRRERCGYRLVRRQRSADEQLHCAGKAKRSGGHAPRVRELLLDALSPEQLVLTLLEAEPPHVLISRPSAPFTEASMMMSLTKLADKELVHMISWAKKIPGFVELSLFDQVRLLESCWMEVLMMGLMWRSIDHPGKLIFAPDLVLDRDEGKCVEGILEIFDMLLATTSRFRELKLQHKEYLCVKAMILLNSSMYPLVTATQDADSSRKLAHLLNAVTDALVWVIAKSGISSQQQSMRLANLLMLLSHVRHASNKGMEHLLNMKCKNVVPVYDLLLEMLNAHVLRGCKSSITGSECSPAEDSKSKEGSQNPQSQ
# How it was run: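 ER-beta-UAS-bla HEK293T cells in 2% charcoal-stripped FBS medium treated with compound plus 1nM final 17-beta-estradiol for 16 hr at 37C. Beta-lactamase reporter read by FRET substrate fluorescence after 2 hours at room temperature.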
# [4] = qHTS assay to identify small molecule agonists of the androgen receptor (AR) signaling pathway in the presence of an antagonist - cell viability counter screen (AID 1259379; active means well fitted curve in the direction sought with a large enough effect in the repeat runs; an effect the other way counts as inactive or inconclusive; further: nearly all actives have a fitted effect of over 25% in size; further: potency means the concentration at half of the fitted maximal effect)
# How it was run: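 Cytotoxicity is assessed by CellTiter-Fluor in MDA-kb2 cells carrying an MMTV-driven luciferase reporter. Cells receive 3.0uM nilutamide plus compounds at 15 concentrations and incubate 16 hr at 37C without CO2 before fluorescence reading.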
# [5] = qHTS assay to identify small molecule agonists of the estrogen receptor beta (ER-beta) signaling pathway - cell viability counter screen (AID 1259380; active means well fitted curve in the direction sought with a large enough effect in the repeat runs; an effect the other way counts as inactive or inconclusive; further: nearly all actives have a fitted effect of over 30% in size; further: potency means the concentration at half of the fitted maximal effect)
# How it was run: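 Cytotoxicity is measured in parallel with the reporter screen: after 16 hr compound exposure at 37C and a 2 hr LiveBLAzer step, CellTiter-Glo is added to the same ER-beta-UAS-bla HEK293T wells and luminescence read after 30 min.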
# [6] = qHTS assay to identify small molecule antagonists of the estrogen receptor beta (ER-beta) signaling pathway - cell viability counter screen (AID 1259382; active means well fitted curve in the direction sought with a large enough effect in the repeat runs; an effect the other way counts as inactive or inconclusive; further: nearly all actives have a fitted effect of over 55% in size; further: potency means the concentration at half of the fitted maximal effect)
# How it was run: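 Cytotoxicity counter screen multiplexed with the beta-lactamase antagonist assay: GripTite HEK293T ER-beta-bla cells were treated 16 hr with test chemicals in the presence of 1nM 17-beta-estradiol, and viability was measured by CellTiter-Glo.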
# [7] = target: Estrogen receptor (Homo sapiens) (UniProt P03372); assay: qHTS assay to identify small molecule agonists of the estrogen receptor alpha (ER-alpha) signaling pathway in the presence of an antagonist (AID 1259383); further: nearly all actives have a fitted effect of over 15% in size; further: potency means the concentration at half of the fitted maximal effect; on activation: top concentration of the series differs between compounds
# Sequence of Estrogen receptor (Homo sapiens) (P03372 whole entry, looked up): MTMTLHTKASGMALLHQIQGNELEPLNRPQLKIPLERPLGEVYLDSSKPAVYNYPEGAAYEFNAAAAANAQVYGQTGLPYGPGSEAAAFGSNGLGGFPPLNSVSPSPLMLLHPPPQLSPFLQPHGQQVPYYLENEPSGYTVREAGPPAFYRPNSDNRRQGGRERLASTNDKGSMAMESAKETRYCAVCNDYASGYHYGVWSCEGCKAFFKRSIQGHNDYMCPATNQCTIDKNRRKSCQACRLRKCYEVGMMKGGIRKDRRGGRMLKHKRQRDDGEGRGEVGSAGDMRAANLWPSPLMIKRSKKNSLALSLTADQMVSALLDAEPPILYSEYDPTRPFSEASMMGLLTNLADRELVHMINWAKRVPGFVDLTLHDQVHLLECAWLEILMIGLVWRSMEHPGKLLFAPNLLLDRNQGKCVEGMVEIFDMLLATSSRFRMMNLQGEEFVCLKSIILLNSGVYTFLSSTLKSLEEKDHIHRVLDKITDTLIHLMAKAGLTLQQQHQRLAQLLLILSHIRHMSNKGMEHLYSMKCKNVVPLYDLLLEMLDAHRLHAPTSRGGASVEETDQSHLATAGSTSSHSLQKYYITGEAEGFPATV
# How it was run: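 Agonist-mode confirmation in the presence of the ER antagonist ICI-182,780 at 10.0nM final. Breast-derived VM7Luc4E2 reporter cells were exposed to compounds for 22hr, and ERE-driven luciferase was quantified by luminescence.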
# [8] = qHTS assay to identify small molecule agonists or antagonists of the thyroid stimulating hormone receptor (TSHR) signaling pathway - wild type cell line counter screen (AID 1259384)
# How it was run: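 Wild-type Hek293 cells, 800/well, 18 h at 37C, then compound with Ro20-1724 for 30 min RT. cAMP by HTRF (cAMP-d2/anti-cAMP cryptate), 1 h RT, fluorescence read. 15 concentrations, triplicates.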
# [9] = target: Estrogen receptor beta (Homo sapiens) (UniProt Q92731); assay: qHTS assay to identify small molecule agonists of the estrogen receptor beta (ER-beta) signaling pathway (AID 1259377; active means well fitted activation curve with a large enough effect in the signal ratio in the repeat runs, not every such curve was filed as active; the % refers to the signal ratio)
# How it was run: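 A UAS-controlled beta-lactamase reporter in ER-beta-UAS-bla HEK293T cells reports receptor activation. Compounds act for 16 hr at 37C in 2% charcoal-stripped serum, and a FRET substrate is read by fluorescence after 2 hours.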
# [10] = target: Androgen receptor (Homo sapiens) (UniProt P10275); assay: qHTS assay to identify small molecule agonists of the androgen receptor (AR) signaling pathway in the presence of an antagonist (AID 1259381); further: nearly all actives have a fitted effect of over 15% in size
# Sequence of Androgen receptor (Homo sapiens) (P10275 whole entry, looked up): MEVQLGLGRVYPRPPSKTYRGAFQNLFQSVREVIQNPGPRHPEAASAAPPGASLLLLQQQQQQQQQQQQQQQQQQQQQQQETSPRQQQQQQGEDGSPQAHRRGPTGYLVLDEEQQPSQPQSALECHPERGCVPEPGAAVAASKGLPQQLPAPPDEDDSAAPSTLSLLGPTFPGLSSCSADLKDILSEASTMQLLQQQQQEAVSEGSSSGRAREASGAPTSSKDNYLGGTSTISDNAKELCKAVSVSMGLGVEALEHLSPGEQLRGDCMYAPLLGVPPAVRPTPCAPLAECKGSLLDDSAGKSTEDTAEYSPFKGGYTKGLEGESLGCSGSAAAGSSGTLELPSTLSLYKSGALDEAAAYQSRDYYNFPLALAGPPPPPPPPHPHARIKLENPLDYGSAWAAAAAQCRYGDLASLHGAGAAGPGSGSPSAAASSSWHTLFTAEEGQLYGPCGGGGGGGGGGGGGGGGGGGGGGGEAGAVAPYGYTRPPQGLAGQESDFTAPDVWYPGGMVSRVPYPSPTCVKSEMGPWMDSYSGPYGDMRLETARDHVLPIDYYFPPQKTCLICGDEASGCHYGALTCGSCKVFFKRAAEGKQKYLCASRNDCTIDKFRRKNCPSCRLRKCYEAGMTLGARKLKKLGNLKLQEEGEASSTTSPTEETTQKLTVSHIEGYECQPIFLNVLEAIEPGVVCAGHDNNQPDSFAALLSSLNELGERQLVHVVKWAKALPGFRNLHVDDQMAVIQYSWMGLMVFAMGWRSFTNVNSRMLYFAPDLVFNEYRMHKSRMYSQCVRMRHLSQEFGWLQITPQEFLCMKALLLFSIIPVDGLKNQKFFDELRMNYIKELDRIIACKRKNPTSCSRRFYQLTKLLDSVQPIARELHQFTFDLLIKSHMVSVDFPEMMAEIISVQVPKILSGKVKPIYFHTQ
# How it was run: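 Agonist-mode confirmation screen: human MDA-kb2 cells stably expressing luciferase under an MMTV promoter bearing AR and GR response elements, co-treated with 3.0uM nilutamide (final). Luminescence measured after 16hr compound incubation.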
SMILES,Potency [1],Potency [2],Potency [3],Potency [4],Potency [5],Potency [6],Potency [7],outcome [8],Potency [9],Potency [10]
CC(C)NC(C)C,inactive,inactive,inactive,inactive,inactive,inactive,inactive,inactive,,
CC(C)(OOC(C)(C)c1ccccc1)c1ccccc1,inactive,inactive,,inactive,inactive,inactive,,inactive,inactive,inactive
CC1(C)C(C=C(Cl)Cl)C1C(=O)OC(C#N)c1cccc(Oc2ccccc2)c1 (stereo unspecified),inactive,inactive,inactive,inactive,inactive,inactive,inactive,inactive,,
CCCCNC(=O)n1c(NC(=O)OC)nc2ccccc21,inactive,30.5 µM (active) and inactive,inactive,inactive,inactive,,inactive,inactive,,inactive
O=S(=O)(Oc1ccc(Cl)cc1)c1ccc(Cl)cc1,inactive,inactive,inactive,inactive,inactive,,inactive,inactive,inactive,
OCC(O)CO,inactive,inactive,inactive,inactive,inactive,,inactive,inactive,inactive,
Nc1ccncc1,inactive,inactive,inactive,inactive,inactive,,inactive,inactive,,inactive
CC(O)CCO (stereo unspecified),inactive,inactive,inactive,inactive,inactive,inactive,,inactive,inactive,
O=C(Nc1ccc(Br)cc1)c1cc(Br)cc(Br)c1O,inactive,13.7 µM (active) and 13.3 µM (active),,21.6 µM (active) and 19.3 µM (active) and 29.8 µM (active),19.3 µM (active) and 29.8 µM (active),24.3 µM (active),2.42 µM (active) and inactive,inactive,inactive,
Nc1ccc(-c2ccc(N)c(N)c2)cc1N,inactive,13.6 µM (active),48.4 µM (active),inactive,,inactive,,inactive,inactive,
Nc1ccc(-c2ccccc2)cc1,inactive,17.7 µM (active) and inactive,inactive,inactive,19.9 µM (active) and inactive,inactive,8.87 µM (active) and 9.69 µM (active),inactive,,
Cc1c(COC(=O)[C@@H]2[C@H](/C=C(\Cl)C(F)(F)F)C2(C)C)cccc1-c1ccccc1,inactive,inactive,inactive,inactive,inactive,,inactive,inactive,inactive,
COP(=S)(OC)Oc1cc(Cl)c(Cl)cc1Cl,inactive,inactive,inactive,inactive,inactive,inactive,inactive,inactive,,inactive
CC(C)N(C(=O)SCC(Cl)=C(Cl)Cl)C(C)C,inactive,inactive,inactive,inactive,inactive,inactive,,inactive,,
NNC(N)=S,inactive,8.97 µM (active) and 12.2 µM (active),11.3 µM (active) and 30.6 µM (active),inactive,31.8 µM (active),12.7 µM (active),inactive,inactive,inactive,
C=CCc1ccc(OC)cc1,inactive,inactive,inactive,inactive,inactive,,,inactive,inactive,
CCCCCCCCCCCOC(=O)c1ccccc1C(=O)OCCCCCCCCCCC,inactive,inactive,inactive,inactive,inactive,inactive,inactive,inactive,,
CC(C)(C)c1ccccc1O,inactive,inactive,inactive,inactive,inactive,inactive,,,inactive,
CCC(C)(c1ccc(O)cc1)c1ccc(O)cc1,inactive,24.3 µM (active) and 61.1 µM (active),0.243 µM (active),inactive,inactive,inactive,9.68 µM (active) and 8.63 µM (active),inactive,,
O=C(NC(=O)c1c(F)cccc1F)Nc1ccc(Cl)cc1,inactive,inactive,inactive,inactive,inactive,inactive,inactive,inactive,,
CCC(C)c1ccc(O)cc1 (stereo unspecified),inactive,inactive,inactive,inactive,inactive,inactive,,,,
O=[N+]([O-])c1c(Cl)c(Cl)c(Cl)c(Cl)c1Cl,inactive,inactive,inactive,60.8 µM (active) and 48.6 µM (active),inactive,inactive,inactive,,,inactive
O=C1C=CC(=O)C=C1,inactive,inactive,inactive,inactive,inactive,inactive,,inactive,inactive,
CCC(C)(C)c1ccc(O)cc1,inactive,inactive,inactive,inactive,inactive,inactive,inactive,inactive,,
Cc1cc(C)cc(C)c1,inactive,inactive,inactive,inactive,inactive,inactive,,inactive,,

SMILES,Potency [1],Potency [2],Potency [3],Potency [4],Potency [5],Potency [6],Potency [7],outcome [8],Potency [9],Potency [10]
c1ccc(NNc2ccccc2)cc1,inactive,inactive,inactive,inactive,inactive,inactive,,inactive,inactive,
C=C(C)C(=O)OCC1CO1 (stereo unspecified),inactive,inactive,inactive,inactive,inactive,,inactive,inactive,inactive,
Oc1cc(Cl)c(Cl)cc1Cl,inactive,inactive,inactive,inactive,inactive,inactive,,inactive,inactive,
O=[N+]([O-])c1ccc(O)c([N+](=O)[O-])c1,inactive,30.8 µM (active) and 30.6 µM (active),inactive,48.8 µM (active) and 48.6 µM (active),inactive,,inactive,inactive,inactive,inactive
CCOc1cc(Oc2ccc(C(F)(F)F)cc2Cl)ccc1[N+](=O)[O-],inactive,inactive,inactive,inactive,inactive,inactive,inactive,inactive,inactive,
O=P(Oc1ccccc1)(Oc1ccccc1)Oc1ccccc1,inactive,1.08 µM (active) and 2.43 µM (active),,inactive,34.4 µM (active),inactive,inactive,inactive,inactive,
C#C[C@]1(O)CC[C@H]2[C@@H]3CCC4=CC(=O)CC[C@]4(C)[C@H]3CC[C@@]21C,inactive,inactive,inactive,inactive,inactive,inactive,,inactive,inactive,
Nn1cnnc1,inactive,inactive,inactive,inactive,inactive,inactive,inactive,inactive,inactive,
N#CC(Br)Br,inactive,inactive,inactive,inactive,inactive,inactive,inactive,inactive,,
c1nc[nH]n1,inactive,inactive,inactive,inactive,inactive,,inactive,inactive,inactive,
CN(C)c1ccc(C(=O)c2ccc(N(C)C)cc2)cc1,inactive,inactive and 24.3 µM (active),inactive,,inactive,inactive,,inactive,inactive,
CCC(C)c1cc([N+](=O)[O-])cc([N+](=O)[O-])c1O (stereo unspecified),inactive,inactive and 12.2 µM (active),inactive,inactive and 21.7 µM (active),inactive,inactive,inactive,inactive,inactive,
CCN(N=O)C(N)=O,inactive,inactive,inactive,inactive,inactive,inactive,inactive,inactive,,
Oc1ccc(-c2ccccc2)cc1,inactive,inactive,,inactive,,,inactive,inactive,,
C=CCc1ccc2c(c1)OCO2,inactive,inactive,,inactive,inactive,,,inactive,,
COP(=S)(OC)Oc1ccc([N+](=O)[O-])cc1,inactive,inactive,inactive,,inactive,,inactive,inactive,,
CCOP(=S)(OCC)O/N=C(\C#N)c1ccccc1,inactive,inactive,inactive,inactive,inactive,,,inactive,,
Oc1cc(Cl)ccc1Cl,inactive,inactive,,inactive,inactive,inactive,,inactive,,
Nc1cccnc1,inactive,inactive,inactive,inactive,inactive,,inactive,inactive,,
CCN(CC)C(=O)SCc1ccc(Cl)cc1,inactive,inactive,,inactive,inactive,inactive,inactive,inactive,,
CCCCN(CC)c1c([N+](=O)[O-])cc(C(F)(F)F)cc1[N+](=O)[O-],inactive,inactive,inactive,inactive,inactive,,,inactive,,
Cc1ccc(N)c(N)c1,1.73 µM (active) and 1.54 µM (active),,,inactive,inactive,inactive,,inactive,inactive,
c1ccc(N=Nc2ccccc2)cc1,inactive,inactive,,inactive,inactive,,,inactive,,
c1cc(OCC2CO2)ccc1Cc1ccc(OCC2CO2)cc1 (stereo unspecified),inactive,19.4 µM (active) and 21.7 µM (active),,inactive,48.6 µM (active),48.8 µM (active) and inactive,inactive,inactive,,inactive
CCCCC(CC)COC(=O)Cl (stereo unspecified),inactive,,inactive,inactive,inactive,,inactive,inactive,inactive,
